Screens as filed in PubChem BioAssay.
ELG1 genotox: genotoxicity induction in ELG1-luciferase HEK293T cells; HEK293T ELG1-luciferase reporter, luminescence, 16 h; 330,000 tested, 1.3% active; Potency, µM (titrated, usually from 46 µM), for inactives: top-dose activity change, positive = activation, hits mostly activators; further: % of control where 0% means no effect; nearly all actives have a fitted effect of over 60% in size
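Genotoxic stress is detected as increased luminescence from luciferase-tagged ELG1 in HEK293T cells, measured with ONE-Glo after a 16 hr treatment at 37 °C.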
p53 reactivation: re-activators of mutant p53 | 320,000 tested, 0.063% active | Potency, µM (doses to about 92.2 µM), inactives show at the highest dose activity change, positive = activation, actives largely listed as activators | AID 504706 | H1299 p53-A138V BP100-luciferase reporter, luminescence, 24 h; further: % of control where 0% means no effect; nearly all actives have a fitted effect of over 45% in size
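H1299 (p53-null), stable ts p53-A138V + BP100-Luc; 1000 cells/well, Opti-MEM/10% FBS; cpd 4 pt, 1:5; 24 h, 37 deg C, 5% CO2; detection reagent 10 min RT; luminescence.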
Rab9 promoter act: Rab9 promoter activation; AID 485297; Potency, µM (series often up to 9.22 µM), without a hit: at the top dose activation, negative = inhibition, hits mostly activators; 320,000 tested, 2.8% active; Huh7 Rab9 promoter-luciferase reporter, luminescence, 24 h; further: % of control where 0% means no effect; nearly all actives have a fitted effect of over 60% in size
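Promoter activation is measured as luciferase luminescence in Huh7 cells stably transfected with a Rab9 promoter–luciferase construct, following 24 h compound exposure at 37 °C and 10 min reagent incubation at ambient temperature.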
NPC1 prom act: activators of NPC1 promoter; Huh7 NPC1 promoter luciferase reporter, 24 h; Potency, µM (highest dose often 9.22 µM), inactives show at the highest dose activation, hits mostly activators; 320,000 tested, 2.4% active; further: % of control where 0% means no effect; nearly all actives have a fitted effect of over 60% in size
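Luminescence from an NPC1 promoter-driven luciferase reporter in stably transfected Huh7 cells was measured after 24 h compound treatment at 37 °C, followed by 10 min ambient incubation with luciferase detection reagent.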
SMN2 splice enh: SMN2 splice variant enhancement; HEK293 SMN2-luciferase splicing reporter, luminescence, 30-36 h; Potency, µM (top dose mostly 46.1 µM), for inactives: top-dose activity change, positive = activation, usual class: activators; 210,000 tested, 2.8% active; AID 1458; further: % of control where 0% means no effect; nearly all actives have a fitted effect of over 55% in size
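qHTS luciferase splicing reporter: luminescence rises when SMN2 exon 7 is included in transfected HEK293 cells. Compound exposure lasted 30-36 h at 37C, with 4.5 mM final sodium butyrate as control, followed by a ONE-Glo read.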
FLuc modulator: counter-screen for miR-21 project: firefly luciferase inhibitors or activators. P08659. 360,000 tested, 6.9% active. purified FLuc, Km substrates, luminescence inhibition. Potency, µM (titrated, usually from 57.5 µM), for the others: at the highest dose activity change, negative = inhibition, usual class: inhibitors;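 further: plate controls were vehicle for no effect and reference inhibitor for full effect; nearly all actives have a fitted effect of over 55% in size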
Target sequence (P08659 whole entry, looked up): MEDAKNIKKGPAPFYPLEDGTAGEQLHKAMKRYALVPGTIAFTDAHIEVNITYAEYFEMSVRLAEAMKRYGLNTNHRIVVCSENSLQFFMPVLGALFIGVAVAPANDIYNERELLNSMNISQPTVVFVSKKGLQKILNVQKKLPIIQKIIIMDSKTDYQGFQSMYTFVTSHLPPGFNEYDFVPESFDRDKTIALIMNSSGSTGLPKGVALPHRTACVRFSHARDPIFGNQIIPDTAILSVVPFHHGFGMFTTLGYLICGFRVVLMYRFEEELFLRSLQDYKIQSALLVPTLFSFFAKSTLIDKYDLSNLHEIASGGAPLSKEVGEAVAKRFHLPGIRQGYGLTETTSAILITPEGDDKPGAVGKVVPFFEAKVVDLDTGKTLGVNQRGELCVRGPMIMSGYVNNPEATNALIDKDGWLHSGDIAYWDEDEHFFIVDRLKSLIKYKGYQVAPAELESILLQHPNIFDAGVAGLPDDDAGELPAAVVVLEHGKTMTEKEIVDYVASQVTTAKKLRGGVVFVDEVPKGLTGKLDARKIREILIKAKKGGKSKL
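Purified P. pyralis luciferase (10nM final) with 10uM D-luciferin and 10uM ATP (Km levels) in 50mM Tris acetate pH 7.5, 10mM Mg acetate, 0.01% Tween-20, 0.05% BSA; qHTS 6-point titration, ~60 µM downward; luminescence read.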
Active calls of the source: *; ? = inconclusive; · = no result shown; [ ] = another dose, or the depositor's remark. A selection: hits, their analogues and other compounds. The true share with any hit is near 7.3%. The call rests on the fitted dose curve; in most records, active means well fitted curve in the direction sought with a large enough effect; inconclusive means small, poorly fitted or top-dose-only effect, or another doubt; inactive means no such curve, though single readings can be large; an effect the other way counts as inactive or inconclusive. Potency means the concentration at half of the fitted maximal effect.

SMILES	ELG1 genotox	p53 reactivation	Rab9 promoter act	NPC1 prom act	SMN2 splice enh	FLuc modulator
CCOC(=O)C(C)N1N=C(/C=C/c2ccc(OC)cc2)CCC1=O (stereo not drawn)	-1.8%	-0.2%	-2.7%	-0.6%	-18.2%	-5.9%
CC(C)CCNC(=O)C(=O)Nc1ccccc1	?	25.4%	1.58µM*	3.55µM*	?	?
COc1ccccc1/C=C/C=N/NC(=O)c1ccc2nc[nH]c2c1	-23.6%	0.7%	0.9%	-1.4%	-18.5%	16.9µM*
CC1(C)CCC2=C(O1)c1ccccc1C(=O)C2=O	·	·	-43.5%[46.1 µM]	-30.0%[46.1 µM]	-85.1%	·
Cc1occc1C(=O)N/N=C/C=C/c1ccccc1	?	20.0%	3.55µM*	3.55µM*	12.6µM*	?
Cc1c(C(=O)NNC(=O)c2csc(N3CCOCC3)n2)oc2ccccc12	1.8%	2.5%	0.6%	10.9%	·	26.9µM*
CCOc1cccc2cc(-c3csc(NC(=O)CCC(=O)NCCN4CCCCC4C)n3)c(=O)oc12 (stereo not drawn)	?	?	?	?	3.16µM*	10.7µM*
O=C(COC(=O)c1ccccc1)NCCC1=CCCCC1	-0.4%	-1.1%	0.9%	-1.4%	-4.7%	15.1µM*
Cc1ccc2c(c1)c1n[nH]c(=S)nc1n2CCc1ccccc1	-6.0%	-0.3%	-7.6%	-8.7%	·	-2.8%
O=C(O)CCC(=O)Nc1cccc(-c2nnc(-c3ccccc3)o2)c1	11.0%	22.6%	-2.4%	2.8%	·	21.3µM*
Cc1ccc2nc(-c3cccc(NC(=O)c4cccc5ccccc45)c3)oc2c1	·	·	·	·	-9.2%	2.13µM*
COc1cccc(-c2ncnn2-c2sc3c(c2C#N)CCCCC3)c1OC	·	·	·	·	8.7%	0.953µM*
CCOC(=O)c1c(C)[nH]c(C=Nc2ccccc2)c1O	3.4%	?	?	?	?	1.6%
Cc1ccc2cccc(NC(=O)c3ccc(-c4cccc(Cl)c4Cl)o3)c2n1	·	·	·	·	5.7%	0.0%
CC(C)(C)NC(=O)c1cccc(NC(=O)c2ccc3c(c2)C(=O)N(C(C)(C)C)C3=O)c1	0.2%	11.6%	-3.5%	0.1%	·	10.7µM*
Oc1ccccc1/C=N/Nc1nc2ccccc2o1	9.2µM*	?	-17.1%	-14.9%	·	1.9µM*
Cc1cccc(NC(=S)/N=C(\N)Nc2nc(C)c3ccccc3n2)c1	-2.7%	?	-9.5%	0.2%	-34.3%	?
COC(=O)/C=C/c1cc(O)ccc1O	·	·	·	·	1.4%	·
COc1ccc(-n2c(C)cc(/C=C3\C(=O)NN(c4ccccc4)C3=O)c2C)cc1	?	?	26.8%	?	?	2.69µM*
O=C(O)[C@H](C1NCCS1)N1C(=O)c2ccccc2C1=O (stereo partly drawn)	·	·	·	·	-11.5%[9.22 µM]	·
CCOC(=O)c1c(C)[nH]c(C(=O)OCCOc2ccc(Cl)cc2)c1C	?	?	10.0%	17.3%	14.6%	-16.6%
COc1ccc(-c2cnnc(N/N=C/c3ccc(O)c(OC)c3)n2)cc1	7.3%	?	-3.7%	-19.1%	12.6µM*	1.2µM*
Cc1ccccc1NC(=O)CCc1c(C)nn(-c2ccc(N3CCCCC3)nn2)c1C	1.6%[9.26 µM]	8.2%	19.3%	16.3%	·	?
COc1ccccc1C(=O)Nc1ccc(C(=O)c2ccccc2)cc1	3.7%	?	?	-5.4%	-4.6%	13.5µM*
CCC(CC)C(=O)Nc1cccc(C(=O)Nc2ccc(S(N)(=O)=O)cc2)c1	0.2%	-2.4%	-4.7%	-3.7%	·	-2.6%
CC#CCN1c2ccccc2[C@]23C[C@@H](C(=O)OC)N(S(=O)(=O)c4ccc(C(F)(F)F)cc4)C2=NC(C(=O)OC)=C(C(=O)OC)[C@H]13	·	·	·	·	-2.4%[9.22 µM]	·
Cc1ccc(C(=O)COC(=O)c2cccc([N+](=O)[O-])c2)s1	9.7%	?	6.9%	10.8%	·	4.78µM*
COc1c(C)cccc1C(=O)Nc1ccc(Cl)c(-c2nc3cc(C)ccc3o2)c1	·	·	·	·	-20.8%	?
